The list is not random: actives were taken first. Their share in the collection is about 7.3%.
SMN2 splice enh: enhancers of SMN2 splice variant expression | HEK293 SMN2-luciferase splicing reporter, luminescence, 30-36 h | Potency, µM (doses to about 46.1 µM), for inactives: at the highest dose activity change, positive = activation, hits mostly activators | 210,000 compounds, 2.8% hits; also: % of control where 0% means no effect; nearly all actives have a fitted effect of over 55% in size
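HEK293 cells carry an SMN2 […]–luciferase reporter in which exon 7 inclusion puts luciferase in frame. Cells were plated 10-12 h before compound addition, then incubated 30-36 h at 37C. ONE-Glo luminescence was read; sodium butyrate at 4.5 mM final served as control.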
uPA generation: cell surface uPA generation inhibition | cell surface uPA generation assay, qHTS | Potency, µM (doses to about 38.3 µM), for inactives: at the top dose activity change, negative = inhibition, hits mostly inhibitors | 330,000 compounds, 0.31% hits; active = well fitted inhibition curve with a large enough effect; inconclusive = small, poorly fitted or top-dose-only effect; inactive = no such curve, though single readings can be large or run the other way; tested in mouse RAW 264.7 cells; also: % is scaled to controls: 0 for no effect and ±100 for the full control effect; nearly all actives have a fitted effect of over 55% in size
FLuc modulator: firefly luciferase modulation, counter-screen for miR-21 project. Potency, µM (highest dose often 57.5 µM), for the others: at the highest dose activity change, negative = inhibition, actives largely listed as inhibitors. 360,000 compounds, 6.9% hits. P08659. purified FLuc, Km substrates, luminescence inhibition;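 also: plate controls were vehicle for no effect and reference inhibitor for full effect; nearly all actives have a fitted effect of over 55% in size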
Target sequence (P08659 whole entry, looked up): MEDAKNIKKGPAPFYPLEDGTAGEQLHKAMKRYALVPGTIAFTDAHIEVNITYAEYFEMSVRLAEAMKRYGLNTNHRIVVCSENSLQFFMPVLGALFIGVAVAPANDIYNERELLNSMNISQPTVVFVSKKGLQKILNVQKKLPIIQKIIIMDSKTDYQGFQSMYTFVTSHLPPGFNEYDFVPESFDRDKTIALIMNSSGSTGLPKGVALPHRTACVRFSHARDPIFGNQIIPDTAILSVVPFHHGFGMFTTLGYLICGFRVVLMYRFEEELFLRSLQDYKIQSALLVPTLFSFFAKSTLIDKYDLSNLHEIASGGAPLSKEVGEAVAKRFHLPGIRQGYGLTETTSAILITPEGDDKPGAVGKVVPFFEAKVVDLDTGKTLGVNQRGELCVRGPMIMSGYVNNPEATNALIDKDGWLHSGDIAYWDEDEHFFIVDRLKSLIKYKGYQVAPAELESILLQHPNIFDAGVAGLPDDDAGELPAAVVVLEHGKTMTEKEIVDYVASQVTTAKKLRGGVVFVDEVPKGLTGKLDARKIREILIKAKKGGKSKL
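Purified P. pyralis luciferase, 10 nM final, with Km-level 10 uM D-luciferin and 10 uM ATP in 50 mM Tris acetate pH 7.5, 10 mM Mg acetate, 0.01% Tween-20, 0.05% BSA; 6-point qHTS titration about 60 µM downward; luminescence read.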
ELG1 genotox: genotoxicity induction in ELG1-luciferase HEK293T cells | HEK293T ELG1-luciferase reporter, luminescence, 16 h | Potency, µM (titrated, usually from 46 µM), for inactives: top-dose activity change, positive = activation, usual class: activators | 330,000 compounds, 1.3% hits | AID 504466; also: % of control where 0% means no effect; nearly all actives have a fitted effect of over 60% in size
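HEK293T cells expressing luciferase-tagged ELG1 were treated with compound or DMSO for 16 hr at 37°C. Luciferase activity was then read after 30 min with ONE-Glo at room temperature; rising signal flags genetic stress.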
NPC1 promoter act: activators of NPC1 promoter | Huh7 NPC1 promoter luciferase reporter, 24 h | 320,000 compounds, 2.4% hits | AID 485313 | Potency, µM (series often up to 9.22 µM), for inactives: top-dose activation, most hits filed as activators; also: % of control where 0% means no effect; nearly all actives have a fitted effect of over 60% in size
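Huh7 cells stably carrying NPC1 promoter–luciferase, plated in Opti-MEM with 10% FBS for 2 h, were exposed to compound in DMSO for 24 h at 37 °C; luciferase reagent was added for 10 min and luminescence read.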
Rab9 promoter act: activators of Rab9 promoter; AID 485297; 320,000 compounds, 2.8% hits; Potency, µM (doses to about 9.22 µM), for the others: at the top dose activation, negative = inhibition, actives largely listed as activators; Huh7 Rab9 promoter-luciferase reporter, luminescence, 24 h; also: % of control where 0% means no effect; nearly all actives have a fitted effect of over 60% in size
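Luminescence from Amplite-detected luciferase (10 minutes, ambient) reports Rab9 promoter activation. Before that, stable Rab9-luciferase Huh7 cells (1500/well, reduced-serum OP-MEM I plus 10% FBS) were exposed to compound for 24 hours at 37C.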
* = called active by the depositor. Unless noted, calls follow the shape of the dose curve; as a rule, active = well fitted curve in the direction sought with a large enough effect; inconclusive = small, poorly fitted or top-dose-only effect, or another doubt; inactive = no such curve, though single readings can be large; an effect the other way counts as inactive or inconclusive. Potency is read from the fitted curve at half-maximal effect.

Screening O=S(=O)(SC1=NCCN1)c1ccccc1 returned uPA generation 0%.
`CCCc1nccn1S(=O)(=O)c1cc(Br)ccc1OC` gave FLuc modulator 1%.
For Cc1cc(C(=O)COC(=O)c2ccc(O)cc2)c(C)n1CC(F)(F)F the results were uPA generation 14%, ELG1 genotox inconclusive, NPC1 promoter act 2.8µM* and Rab9 promoter act 3.2µM*.
For COc1ccc(-c2noc(-c3ccc(Cl)cc3[N+](=O)[O-])n2)cc1OC the results were SMN2 splice enh 25µM*, uPA generation -6%, FLuc modulator 4.3µM*, ELG1 genotox 17%, NPC1 promoter act inconclusive and Rab9 promoter act 4µM*.
`Cc1cc2oc3c(c(=O)c2cc1C)C1(C(=O)N(C)c2ccccc21)N(CCO)C3=O` (configuration not stated) gave SMN2 splice enh -3% and FLuc modulator -1%.
COc1cccc(CNC(=O)c2sc3nc4n(c(=O)c3c2C)CCC4)c1 was read as FLuc modulator -2%.
Screening Cc1ccc(OCCCN2CCOCC2)c([N+](=O)[O-])c1 returned SMN2 splice enh inconclusive, uPA generation -2%, FLuc modulator 21µM*, ELG1 genotox inconclusive, NPC1 promoter act inconclusive and Rab9 promoter act inconclusive.
Screening CCn1c(SCC(=O)Nc2ccc3c(c2)oc2ccccc23)nnc1-c1ccc(N)cc1 returned SMN2 splice enh -13%, uPA generation 2%, FLuc modulator 2.7µM*, ELG1 genotox -9%, NPC1 promoter act -5% and Rab9 promoter act 4%.
COCCN(Cc1nc(-c2ccc(-c3ccccc3)cc2)oc1C)C(C)C was read as uPA generation inconclusive, FLuc modulator 9.5µM*, ELG1 genotox 0.92µM*, NPC1 promoter act -20% and Rab9 promoter act inconclusive.
For c1ccc(-c2cnnc(N3CCCCC3)n2)cc1 the results were SMN2 splice enh 29%, uPA generation -5%, FLuc modulator 11µM*, ELG1 genotox inconclusive, NPC1 promoter act 2.5µM* and Rab9 promoter act 1.4µM*.
`COc1ccc(C(=O)CSc2ccc(-c3ccco3)nn2)cc1` gave SMN2 splice enh 11%, uPA generation -1%, FLuc modulator inconclusive, ELG1 genotox 1%, NPC1 promoter act 0% and Rab9 promoter act -3%.
Nc1ccc(-c2nnn(Cc3ccccc3F)n2)cc1 was read as uPA generation -11%, FLuc modulator 15µM*, ELG1 genotox inconclusive, NPC1 promoter act inconclusive and Rab9 promoter act inconclusive.
`O=C(CSc1nc2ccccc2n1-c1ccccc1)Nc1ncc(Cl)cc1Cl` gave SMN2 splice enh 4.5µM*, uPA generation -7%, FLuc modulator -3%, ELG1 genotox -10%, NPC1 promoter act 3% and Rab9 promoter act 18%.
CC(C)CC1COC(=O)N1 (configuration not stated) was read as uPA generation 10%, FLuc modulator 0%, ELG1 genotox -3%, NPC1 promoter act -3% and Rab9 promoter act -3%.
For CCc1ccc(NC(=O)Cn2c(=O)n(CCCCC(=O)NCc3ccc4c(c3)OCO4)c(=O)c3ccccc32)cc1 the results were SMN2 splice enh 13% and FLuc modulator -1%.
Brc1ccc(-c2csc(N3CCOCC3)n2)cc1 was read as uPA generation -4%, FLuc modulator 8.5µM*, ELG1 genotox -14%, NPC1 promoter act inconclusive and Rab9 promoter act 4µM*.
O=Cc1cccc(OCc2cccc3ccccc23)c1 was read as uPA generation -2%, FLuc modulator 27µM*, ELG1 genotox inconclusive, NPC1 promoter act 2.8µM* and Rab9 promoter act 4µM*.
Cc1nc(-c2ccc(C(=O)NCCO)cc2)cs1 was read as SMN2 splice enh -8%, uPA generation -3%, FLuc modulator inconclusive, ELG1 genotox inconclusive, NPC1 promoter act 3% and Rab9 promoter act 25%.
CC1=NC(=O)C(N=Nc2cccc(O)c2)N1c1ccccc1 (configuration not stated) was read as SMN2 splice enh -11%, FLuc modulator 6.7µM*, ELG1 genotox 15µM*, NPC1 promoter act -6% and Rab9 promoter act 7%.
For CCCCCCCOc1ccc(-c2ccc(C#N)cn2)cc1 the results were SMN2 splice enh -16%, uPA generation 3%, FLuc modulator 3%, ELG1 genotox -2%, NPC1 promoter act -4% and Rab9 promoter act -4%.
`Cc1c(CC(=O)O)c(=O)oc2cc3occ(-c4ccccc4)c3cc12` gave uPA generation inconclusive, FLuc modulator inconclusive, ELG1 genotox 5%, NPC1 promoter act 4% and Rab9 promoter act -4%.
COc1ccc(-c2ccc(-c3noc(-c4cccs4)n3)c(OC)n2)cc1 was read as SMN2 splice enh 12%, uPA generation 2%, FLuc modulator -14%, ELG1 genotox inconclusive, NPC1 promoter act 16% and Rab9 promoter act 28%.
Screening O=C(Nc1ccccc1)Nc1ccc2ccccc2c1 returned uPA generation -2%, FLuc modulator inconclusive, ELG1 genotox 14%, NPC1 promoter act 2.5µM* and Rab9 promoter act 3.5µM*.
Cc1nc2c3cnn(-c4ccc(C)c(C)c4)c3ncn2n1 was read as SMN2 splice enh 11µM*, uPA generation 5%, FLuc modulator 6.7µM*, ELG1 genotox inconclusive, NPC1 promoter act 2µM* and Rab9 promoter act 2µM*.
For Cc1cccc(NC(=O)Cn2c(=O)n(CC3CCC(C(=O)NCCc4ccccc4)CC3)c(=O)c3ccccc32)c1C (configuration not stated) the results were SMN2 splice enh 3% and FLuc modulator -1%.
For COc1ccc(Oc2ccc(C(F)(F)F)cc2NC(=O)c2ccc(OC)cc2)cc1 the results were uPA generation -3%, FLuc modulator -2%, ELG1 genotox -4%, NPC1 promoter act -3% and Rab9 promoter act -5%.
Screening CCC(C)c1ccc(O)c(NC(=O)c2ncn[nH]2)c1 (configuration not stated) returned SMN2 splice enh -14%, uPA generation -12%, FLuc modulator inconclusive, ELG1 genotox 0%, NPC1 promoter act 5% and Rab9 promoter act 1%.
Screening COc1ccc(-n2ncc3c(Nc4cccc(C)c4)ncnc32)cc1 returned SMN2 splice enh inconclusive, uPA generation -1%, FLuc modulator 11µM*, ELG1 genotox inconclusive, NPC1 promoter act 2.8µM* and Rab9 promoter act 4µM*.
Screening O=C(O)CN1C(=O)/C(=C/c2ccc(SCc3ccccc3)o2)SC1=S returned SMN2 splice enh 15%, uPA generation 3%, FLuc modulator 19µM*, ELG1 genotox 1%, NPC1 promoter act -4% and Rab9 promoter act -2%.

Screening results deposited in PubChem by National Center for Advancing Translational Sciences (NCATS).
